We go through three molecules from PMC11062922 (Nature Chemical Biology, 2023).

Design in all cases: species or system human, MV4-11 + K-562 + COLO205 + SK-N-BE2 + OVCAR-8
Test [1] has as its system ADCK3. Conditions: read-out: apparent Kd, n = 1.
Test [2] concerns AKT3. The conditions noted are these: read-out: apparent Kd; compound concentrations:100 nM and 1000 nM (sheet 'Samples'); n = 1.
The test system of test [3] is BRAF. Conditions: read-out: apparent Kd, n = 1.
Test [4] relates to NNT. The conditions noted are these: read-out: apparent Kd; compound concentrations:100 nM and 1000 nM (sheet 'Samples'); n = 1.
For test [5], the system named is RIPK2. Conditions: read-out: apparent Kd; compound concentrations:100 nM and 1000 nM (sheet 'Samples'); n = 1.
Test [6] has as its system STK26. Conditions: read-out: apparent Kd; compound concentrations:100 nM and 1000 nM (sheet 'Samples'); n = 1.
For test [7], the system named is MAP2K5. The conditions noted are these: read-out: apparent Kd; compound concentrations: 100 nM and 1000 nM (sheet 'Samples'), CATDS: 0.203043275988008; n = 1.
Test [8] deals with PTK6. Conditions: read-out: apparent Kd; compound concentrations: 100 nM and 1000 nM (sheet 'Samples'), CATDS: 0.17376653089903399; n = 1.
Test [9] relates to RIPK3. Conditions: read-out: apparent Kd; compound concentrations: 100 nM and 1000 nM (sheet 'Samples'), CATDS: 9.1073681697651607E-2; n = 1.
In test [10] the test system is TESK1. The conditions noted are these: read-out: apparent Kd; compound concentrations: 100 nM and 1000 nM (sheet 'Samples'), CATDS: 9.2639666275084007E-2; n = 1.
In test [11] the test system is ZAK. Conditions: read-out: apparent Kd; compound concentrations: 100 nM and 1000 nM (sheet 'Samples'), CATDS: 0.21269926478279999; n = 1.
Test [12] deals with AKT2. Conditions: read-out: apparent Kd; compound concentrations:100 nM and 1000 nM (sheet 'Samples'); n = 1.
Test [13] relates to CDK17. The conditions noted are these: read-out: apparent Kd; compound concentrations:100 nM and 1000 nM (sheet 'Samples'); n = 1.
For test [14], the system named is CIT. Conditions: read-out: apparent Kd; compound concentrations:100 nM and 1000 nM (sheet 'Samples'); n = 1.
Test [15] has as its system DCTPP1. The conditions noted are these: read-out: apparent Kd; compound concentrations:100 nM and 1000 nM (sheet 'Samples'); n = 1.
In test [16] the test system is EPHA1. The conditions noted are these: read-out: apparent Kd; compound concentrations:100 nM and 1000 nM (sheet 'Samples'); n = 1.
Test [17] concerns EPHB6. Conditions: read-out: apparent Kd; compound concentrations:100 nM and 1000 nM (sheet 'Samples'); n = 1.
Test [18] has as its system ERBB3. Conditions: read-out: apparent Kd; compound concentrations:100 nM and 1000 nM (sheet 'Samples'); n = 1.
Test [19] concerns ERN2. The conditions noted are these: read-out: apparent Kd; compound concentrations:100 nM and 1000 nM (sheet 'Samples'); n = 1.
Test [20] deals with IGF1R. Conditions: read-out: apparent Kd; compound concentrations:100 nM and 1000 nM (sheet 'Samples'); n = 1.
Test [21] has as its system JAK2. The conditions noted are these: read-out: apparent Kd; compound concentrations:100 nM and 1000 nM (sheet 'Samples'); n = 1.
The subject of test [22] is MELK. The conditions noted are these: read-out: apparent Kd; compound concentrations:100 nM and 1000 nM (sheet 'Samples'); n = 1.
In test [23] the test system is PDGFRB. Conditions: read-out: apparent Kd; compound concentrations:100 nM and 1000 nM (sheet 'Samples'); n = 1.
The test system of test [24] is PYGL. The conditions noted are these: read-out: apparent Kd; compound concentrations:100 nM and 1000 nM (sheet 'Samples'); n = 1.
Test [25] has as its system RIOK2. The conditions noted are these: read-out: apparent Kd; compound concentrations:100 nM and 1000 nM (sheet 'Samples'); n = 1.
The subject of test [26] is TTN. Conditions: read-out: apparent Kd; compound concentrations:100 nM and 1000 nM (sheet 'Samples'); n = 1.
[27] abbreviates: compound concentrations:100 nM and 1000 nM (sheet 'Samples').

Where two headings read alike, the source gives them in different places.

As for `CN(C)CCOc1ccc(-c2nc(-c3ccc4c(c3)CC/C4=N/O)c(-c3ccncc3)[nH]2)cc1` [SB-590885_KCGS], the potency estimated from few doses in [1] (setting [27]) is 1.15 µM; in [2], 1.9 µM; in test [3] (setting [27]), 0.0886 µM; in test [4] it was 1.68 µM; in test [5], 0.679 µM; in test [6] it was 2.21 µM.

On to `CCCS(=O)(=O)Nc1ccc(F)c(-n2cc(-c3cncc(OC)c3)nn2)c1F` [BI00865461], for which the potency estimated from few doses in [1] (compound concentrations: 100 nM and 1000 nM (sheet 'Samples'), CATDS: 9.7263378995511504E-2) is 1.21 µM; in test [3] (compound concentrations: 100 nM and 1000 nM (sheet 'Samples'), CATDS: 0.639948734699749), 0.00745 µM; in test [7], 0.0704 µM; in test [8] it was 0.108 µM; in test [9], 1.79 µM; in [10] it was 1.61 µM. Further, the potency estimated from few doses in test [11] was 0.0625 µM.

As for `CNc1nc(-c2ccc3c(N)n[nH]c3c2)cc(N2C[C@@H](C(=O)NC3CCCCC3)CC[C@H]2C)n1` [GSK2334470], the potency estimated from few doses in [1] (setting [27]) is 1.18 µM; in test [12], 1.57 µM; in [13], 2.13 µM; in test [14], 1.43 µM; in test [15], 1.89 µM; in test [16], 0.845 µM. Also, the potency estimated from few doses in test [17] is 1.84 µM; in test [18], 1.36 µM; in test [19], 1.44 µM; in test [20], 2.36 µM; in test [21], 0.47 µM; in test [22], 1.64 µM. Further, the potency estimated from few doses was 1.95 µM in test [23], 2.02 µM in test [24], 2.11 µM in [25] and 0.945 µM in test [26].
